About 79,000 compounds went through this panel and 15% of them were active in at least one assay; those are over-represented in the sample as a whole. Activity calls are given as the source filed them. No stated cut-off is given here; in the data, active means growth inhibition above about 70%; inactive means the rest.
Experiments:
[1] = NCI Yeast Anticancer Drug Screen. Data for the wt2 strain (AID 169);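 further: 0% = growth of vehicle-treated yeast cultures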; conditions: S. cerevisiae wt2 strain growth inhibition, stronger effect = higher value
Procedure, shortened: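 Against vehicle-treated controls, the growth of yeast exposed to each compound was compared, and the inhibition was recorded.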

[2] = NCI Yeast Anticancer Drug Screen. Data for the mlh1 strain (AID 171);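 further: 0% = growth of vehicle-treated control cultures of the same strain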; conditions: S. cerevisiae mlh1 strain growth inhibition, stronger effect = higher value
Procedure, shortened: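 Measured: yeast growth. Reference: vehicle-treated controls. Organism: strain with a defined alteration affecting DNA damage repair or cell cycle control, treated with compound.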

[3] = NCI Yeast Anticancer Drug Screen. Data for the sgs1 strain (AID 173);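 further: 0% = growth of vehicle-only control cultures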; conditions: S. cerevisiae sgs1 mutant, stronger effect = higher value
Procedure, shortened: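 Each compound was added to cultures of the altered yeast strain. Growth was recorded, and inhibition was derived by comparison with vehicle controls.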

[4] = NCI Yeast Anticancer Drug Screen. Data for the mlh1 rad18 strain (AID 175); conditions: S. cerevisiae mlh1 rad18 strain growth inhibition, stronger effect = higher value
Procedure, shortened: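 Genetically defined yeast (DNA repair-deficient) exposed to compounds; growth inhibition determined relative to vehicle.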

[5] = NCI Yeast Anticancer Drug Screen. Data for the rad18 strain (AID 177); conditions: S. cerevisiae rad18 mutant growth inhibition, stronger effect = higher value
Procedure, shortened: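 Vehicle-treated cultures served as the baseline for scoring compound-induced growth inhibition in DNA-repair-mutant yeast.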

[6] = NCI Yeast Anticancer Drug Screen. Data for the rad52 strain (AID 147);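 further: 0% = growth of vehicle-treated control cultures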; conditions: S. cerevisiae rad52 mutant growth inhibition, stronger effect = higher value
Procedure, shortened: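 The repair-mutant yeast strain was incubated with compounds, then growth was read and inhibition derived relative to vehicle.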

[7] = NCI Yeast Anticancer Drug Screen. Data for the wt1 strain (AID 149);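 further: 0% = growth of vehicle-treated wt1 cultures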; conditions: S. cerevisiae wt1 strain (SPY 50644) growth inhibition, stronger effect = higher value
Procedure, shortened: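 Yeast wt1 strain exposed to compounds; growth inhibition measured relative to vehicle-treated controls.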

[8] = NCI Yeast Anticancer Drug Screen. Data for the rad50EPP+ strain (AID 151);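 further: 0% = growth of vehicle-treated control cultures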; conditions: S. cerevisiae rad50 mutant strain, stronger effect = higher value
Procedure, shortened: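 Vehicle-normalised growth inhibition; rad50EPP+ yeast strain, altered in DNA damage repair, compound-treated.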

[9] = NCI Yeast Anticancer Drug Screen. Data for the mgt1 strain (AID 153); conditions: S. cerevisiae mgt1 mutant growth inhibition, stronger effect = higher value
Procedure, shortened: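 Vehicle-normalized growth inhibition is determined in mgt1 yeast, a strain selected for a defined alteration in DNA repair or cell cycle control.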

[10] = NCI Yeast Anticancer Drug Screen. Data for the rad50 strain (AID 155);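 further: 0% = growth of vehicle-only cultures of the same strain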; conditions: S. cerevisiae rad50 strain growth inhibition, stronger effect = higher value
Procedure, shortened: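 Yeast carrying a defined DNA repair defect were exposed to test compounds, and growth was compared with vehicle-treated controls to give percent inhibition.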

[11] = NCI Yeast Anticancer Drug Screen. Data for the mec2-1 strain (AID 157); conditions: S. cerevisiae mec2-1 strain, stronger effect = higher value
Procedure, shortened: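 Mutant yeast (mec2-1) grown with compound; growth inhibition relative to vehicle control reported.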

[12] = NCI Yeast Anticancer Drug Screen. Data for the rad14 strain (AID 159);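 further: 0% = growth of vehicle-treated control cultures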; conditions: S. cerevisiae rad14 strain growth inhibition, stronger effect = higher value
Procedure, shortened: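 Yeast cells carrying a defined DNA-repair defect were exposed to compounds, and growth inhibition was calculated relative to vehicle-treated control cultures.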

[13] = NCI Yeast Anticancer Drug Screen. Data for the sgs1 mgt1 strain (AID 161);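 further: 0% = growth of cultures given vehicle only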; conditions: S. cerevisiae sgs1 mgt1 strain, stronger effect = higher value
Procedure, shortened: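 Percent growth inhibition was derived by comparing compound-exposed mutant yeast with vehicle-exposed cultures. The strain carries alterations in DNA damage repair.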

[14] = NCI Yeast Anticancer Drug Screen. Data for the CLN2oe strain (AID 163);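 further: 0% = growth of vehicle-only control cultures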; conditions: S. cerevisiae CLN2oe strain, stronger effect = higher value
Procedure, shortened: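 Compounds are applied to yeast harbouring a defined cell-cycle control change; reduced growth compared with vehicle-treated controls gives the value.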

[15] = NCI Yeast Anticancer Drug Screen. Data for the cln2 rad14 strain (AID 165);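 further: 0% = growth equal to vehicle treated cultures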; conditions: S. cerevisiae cln2 rad14 strain, stronger effect = higher value
Procedure, shortened: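 Readout is yeast growth inhibition versus vehicle-treated controls, using a strain with cln2 and rad14 alterations exposed to compound.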

[16] = NCI Yeast Anticancer Drug Screen. Data for the bub3 strain (AID 167); conditions: S. cerevisiae bub3 mutant strain, stronger effect = higher value
Procedure, shortened: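 Compounds were applied to a genetically altered yeast strain carrying a cell-cycle control defect. Growth inhibition was scored against vehicle-treated controls.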

[17] = at 5.0 µM (retest, dose inferred, filed as 0.5)
[18] = at 50.0 µM (retest, dose inferred, filed as 5.0)

Measured: growth inhibition

CCCN(CCC)c1c([N+](=O)[O-])cc(S(N)(=O)=O)cc1[N+](=O)[O-]
inactive: [1]; at 1.2 µM -6% | [1]; at 3.7 µM -2% | [1]; at 11.0 µM -7% | [1]; at 33.0 µM 3% | [1]; at 100.0 µM -2% | [2]; at 1.2 µM -27% | [2]; at 3.7 µM -28% | [2]; at 11.0 µM -16% | [2]; at 33.0 µM 31% | [2]; at 100.0 µM -6% | [3]; at 1.2 µM 3% | [3]; at 3.7 µM 10% | [3]; at 11.0 µM 16% | [3]; at 33.0 µM 30% | [3]; at 100.0 µM 6% | [4]; [17] 9% | [5]; at 1.2 µM -8% | [5]; at 3.7 µM -1% | [5]; at 11.0 µM 6% | [5]; at 33.0 µM 50% | [5]; at 100.0 µM 0%
active: [4]; [18] 70% | [4]; at 50.0 µM 72.9%

CCC(=O)OC1CCn2c1nc1c2C(=O)C(C)=C(N2CC2)C1=O (centres undefined)
inactive: [6]; at 1.2 µM -5% | [6]; at 3.7 µM 26% | [6]; at 11.0 µM 17% | [6]; at 33.0 µM 41% | [7]; at 1.2 µM 4% | [7]; at 3.7 µM -7% | [7]; at 11.0 µM -11% | [7]; at 33.0 µM -8% | [7]; at 100.0 µM 2% | [8]; at 1.2 µM 12% | [8]; at 3.7 µM 1% | [8]; at 11.0 µM -9% | [8]; at 33.0 µM 7% | [8]; at 100.0 µM 25% | [9]; at 1.2 µM 7% | [9]; at 3.7 µM -7% | [9]; at 11.0 µM -1% | [9]; at 33.0 µM 6% | [9]; at 100.0 µM 16% | [10]; at 1.2 µM 18% | [10]; at 3.7 µM -3% | [10]; [17] 48% | [10]; at 11.0 µM 18% | [10]; at 33.0 µM 34% | [10]; at 50.0 µM 55.8% | [11]; at 1.2 µM -7% | [11]; at 3.7 µM -2% | [11]; [17] 38% | [11]; at 11.0 µM 6% | [11]; at 33.0 µM 20% | [11]; [18] 64% | [11]; at 100.0 µM 64% | [12]; at 1.2 µM 8% | [12]; at 3.7 µM 7% | [12]; at 11.0 µM 14% | [12]; at 33.0 µM 38% | [13]; [17] 20% | [13]; [18] 66% | [14]; at 1.2 µM -41% | [14]; at 3.7 µM -44% | [14]; at 11.0 µM -43% | [14]; at 33.0 µM -39% | [14]; at 100.0 µM -19% | [15]; [17] 14% | [15]; [18] 54% | [15]; at 50.0 µM 57.6% | [16]; at 1.2 µM 9% | [16]; at 3.7 µM -3% | [16]; [17] -24% | [16]; at 11.0 µM -9% | [16]; at 33.0 µM -14% | [16]; [18] -11% | [16]; at 50.0 µM -7.05% | [16]; at 100.0 µM 13% | [1]; at 1.2 µM -30% | [1]; at 3.7 µM -35% | [1]; at 11.0 µM -29% | [1]; at 33.0 µM -19% | [1]; at 100.0 µM 16% | [2]; at 1.2 µM 5% | [2]; at 3.7 µM 24% | [2]; at 11.0 µM -11% | [2]; at 33.0 µM -10% | [2]; at 100.0 µM 24% | [3]; at 1.2 µM 14% | [3]; at 3.7 µM 30% | [3]; at 11.0 µM 37% | [3]; at 33.0 µM 55% | [4]; [17] 45% | [4]; at 50.0 µM 69%
active: [6]; at 100.0 µM 82% | [10]; [18] 87% | [10]; at 100.0 µM 78% | [11]; at 50.0 µM 70.4% | [12]; at 100.0 µM 79% | [13]; at 50.0 µM 71.4% | [3]; at 100.0 µM 80% | [4]; [18] 73%

N#Cc1cc(N(CCCl)CCCl)c([N+](=O)[O-])cc1[N+](=O)[O-]
inactive: [6]; at 1.2 µM 7% | [6]; at 3.7 µM 19% | [6]; at 11.0 µM 28% | [6]; at 33.0 µM 67% | [7]; at 1.2 µM -6% | [7]; at 3.7 µM 4% | [7]; at 11.0 µM -7% | [7]; at 33.0 µM 2% | [7]; at 100.0 µM 58% | [8]; at 1.2 µM 15% | [8]; at 3.7 µM 17% | [8]; at 11.0 µM 11% | [8]; at 33.0 µM 32% | [8]; at 100.0 µM 39% | [9]; at 1.2 µM -2% | [9]; at 3.7 µM -8% | [9]; at 11.0 µM -4% | [9]; at 33.0 µM 28% | [10]; at 1.2 µM -4% | [10]; at 3.7 µM -8% | [10]; [17] 5% | [10]; at 11.0 µM 10% | [10]; at 33.0 µM 40% | [10]; [18] 42% | [10]; at 100.0 µM 65% | [11]; at 1.2 µM 22% | [11]; at 3.7 µM 24% | [11]; [17] -43% | [11]; at 11.0 µM 23% | [11]; at 33.0 µM 28% | [11]; [18] 11% | [11]; at 100.0 µM 67% | [12]; at 1.2 µM 3% | [12]; at 3.7 µM 7% | [12]; at 11.0 µM 19% | [12]; at 33.0 µM 61% | [13]; [17] -19% | [13]; [18] 46% | [14]; at 1.2 µM 2% | [14]; at 3.7 µM 6% | [14]; at 11.0 µM -2% | [14]; at 33.0 µM 14% | [15]; [17] 11% | [15]; [18] 43% | [16]; at 1.2 µM 11% | [16]; at 3.7 µM 10% | [16]; [17] -11% | [16]; at 11.0 µM -7% | [16]; at 33.0 µM 31% | [16]; [18] 40% | [1]; at 1.2 µM 4% | [1]; at 3.7 µM 6% | [1]; at 11.0 µM 8% | [1]; at 33.0 µM 36% | [2]; at 1.2 µM 34% | [2]; at 3.7 µM 4% | [2]; at 11.0 µM 34% | [3]; at 1.2 µM 29% | [3]; at 3.7 µM 31% | [3]; at 11.0 µM 44% | [4]; [17] 21% | [5]; at 1.2 µM 64%
active: [6]; at 100.0 µM 85% | [9]; at 100.0 µM 87% | [10]; at 50.0 µM 87.4% | [11]; at 50.0 µM 88.8% | [12]; at 100.0 µM 88% | [13]; at 50.0 µM 90.3% | [14]; at 100.0 µM 71% | [15]; at 50.0 µM 79.5% | [16]; at 50.0 µM 84.9% | [16]; at 100.0 µM 79% | [1]; at 100.0 µM 80% | [2]; at 33.0 µM 70% | [2]; at 100.0 µM 92% | [3]; at 33.0 µM 82% | [3]; at 100.0 µM 92% | [4]; [18] 76% | [4]; at 50.0 µM 80.5% | [5]; at 3.7 µM 82% | [5]; at 11.0 µM 89% | [5]; at 33.0 µM 95% | [5]; at 100.0 µM 95%

Source: PubChem BioAssay (NCI)
